D1 potentiator – human D1 dopamine receptor positive modulation. HEK293 TREx D1 cells, calcium flux, dopamine EC20 potentiation. potentiation, % at 10 µM. 360,000 compounds, 0.036% hits. AID 504651; in the data active = potentiation above about 30%; also: 0% is about no effect
TRHR agonist – agonists of human TRH receptor. activation, % at 2 µM. TRHR cells, calcium flux fluo-8, FDSS agonist mode. AID 493084. 360,000 compounds, 0.18% hits. P34981; also: 0% is about no effect
Target sequence (P34981 whole entry, looked up): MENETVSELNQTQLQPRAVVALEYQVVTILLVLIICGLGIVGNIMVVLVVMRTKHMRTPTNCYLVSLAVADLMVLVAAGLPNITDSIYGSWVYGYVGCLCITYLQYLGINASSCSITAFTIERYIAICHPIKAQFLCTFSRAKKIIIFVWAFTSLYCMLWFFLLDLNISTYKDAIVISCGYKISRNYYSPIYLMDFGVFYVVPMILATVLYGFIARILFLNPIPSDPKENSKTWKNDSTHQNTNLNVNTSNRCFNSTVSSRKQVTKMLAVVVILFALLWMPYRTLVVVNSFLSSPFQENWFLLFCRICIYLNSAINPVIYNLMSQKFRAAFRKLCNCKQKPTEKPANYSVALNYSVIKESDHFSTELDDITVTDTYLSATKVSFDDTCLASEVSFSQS
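In this calcium-flux screen, cells bearing human TRHR are dye-loaded with fluo-8, baselined for 10 cycles, then exposed to library compounds; positive kinetic calcium responses during the agonist phase mark hits, with TRH as control.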
D1 antagonist – antagonists of human D1 dopamine receptor. P21728. HEK293 TREx D1 cells, calcium flux, dopamine EC80; stronger effect = lower value. 360,000 compounds, 3.2% hits. activity change, negative = inhibition, % at 10 µM; in the data active = activity change below about -30%; also: % is scaled to controls: 0 for no effect and ±100 for the full control effect
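Allosteric or orthosteric antagonism assessed as attenuation of the calcium response to EC80 dopamine, added 180 s after compound, in induced HEK293 Trex D1 cells loaded with no-wash calcium dye.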
D1 ag – agonists of human D1 dopamine receptor; activation, % at 2 µM; 360,000 compounds, 1% hits; P21728; HEK293 T-REx D1 cells, calcium flux, agonist mode; also: 0% is about no effect
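Tetracycline-induced HEK293 TREx D1 cells, force-coupled to calcium signalling, were dye-loaded with a no-wash calcium kit. Compound was pin-added after a 10 s baseline. Fluorescence was read kinetically at 1 cycle/s for 180 s, with calcium rises flagged as agonism.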
TRHR PAM – allosteric enhancers of human TRH receptor; TRHR cells, fluo-8 calcium fluorescence, EC20 TRH enhancement; enhancement, % at 2 µM; 360,000 compounds, 0.66% hits; in the data active = enhancement above about 30%; also: 0% is about no effect
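Enhancer read-out: after compound pinning and an initial kinetic agonist-mode read, an EC20 of TRH (10 nM final) was injected and fluo-8 calcium signal (Ex 480/Em 530) followed at 1 s/cycle for 100 cycles in TRHR-expressing cells.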
An asterisk follows results filed as active; x = no result given. This is a sample that favours compounds with a hit; in the whole collection about 4.6% have one here. Rule as the data show it, unless noted: active = activation above about 30%; inactive = the rest.

SMILES	D1 potentiator	TRHR agonist	D1 antagonist	D1 ag	TRHR PAM
Cc1cc2c(s1)c1cnn(Cc3cccc4cccnc34)c(=O)c1n2C	7	-1	-1	1	0
Cc1ccc2c(nc3s/c(=C/c4cccs4)c(=O)n32)c1C	1	-1	2	2	0
CCN1C(=O)/C(=C\N2CCCc3ccccc32)SC1=S	-7	-1	-17	2	2
COc1cccc(NC(=O)NC(=O)c2c(C)cc(Cl)nc2Cl)c1	-4	1	-41*	2	5
CC(NC(=O)Nc1ccc(F)cc1)C(c1cccs1)N1CCCC1 (centres undefined)	-10	1	7	72*	-2
S=c1[nH]ncn1/N=C/c1ccccc1	-6	0	-30*	3	-16
C/C(=N\OCC(=O)N/N=C/c1ccccc1)c1cccs1	0	0	3	3	35*
Cc1cc2nc(CSc3ccccc3)cc(=O)n2[nH]1	2	0	-33*	2	-5
COc1ccccc1NS(=O)(=O)c1cc(NC(=O)c2cccs2)ccc1N1CCOCC1	2	1	-30*	3	0
COc1cc(C(=O)NNC(=S)NC(=O)c2ccccc2C)cc(OC)c1OC	-8	6	19	47*	4
Cc1ccc(C2C(C(=O)c3ccco3)=C(O)C(=O)N2c2ncccn2)cc1 (centres undefined)	-3	1	-7	4	-2
CC1CCCCN1CCCNC(=O)c1[nH]c2ccccc2c1Sc1ccc(Cl)cc1 (centres undefined)	-5	1	-18	0	2
Cc1ccc(CCNC(c2ccc(F)cc2)c2nnc(-c3ccccc3Cl)o2)cc1 (centres undefined)	5	2	-12	17	-9
CCc1c(C)nc2nc(SCc3ccccc3Cl)[nH]n2c1=O	-9	0	-43*	7	7
O=C(CSc1nnc(N2CCCC2)n1-c1ccccc1Cl)N1CCN(c2ccccn2)CC1	-3	-1	-52*	-1	4
O=CNCc1nc2ccccc2n1CCCc1ccccc1	-3	0	10	23	-2
O=c1[nH]c(-[n+]2ccccc2)c(/C=N/NC([S-])=Nc2ccccc2)s1	-1	56*	-3	174*	3
O=C(Nc1ccc2c(c1)CCCN2C(=O)c1cccs1)c1cccc(C(F)(F)F)c1	-1	0	-58*	1	-4
COc1ccccc1CNC(=O)CCC1N=C2c3ccccc3N=C(SCC(N)=O)N2C1=O (centres undefined)	-3	0	-37*	-1	7
CC1=Nc2ccccc2/C1=C\c1nc(-c2ccccc2)oc1O	-3	9	-8	27	29
Cc1ccc(S(=O)(=O)Nc2ccc3c(c2)CCCN3C(=O)c2cccs2)cc1	0	-2	-17	11	0
C=CCc1cccc(/C=N/n2cnnc2)c1O	-6	0	-9	12	32*
Cn1cc(CNCC2CCCO2)c(-c2ccc(Oc3ccccc3)cc2)n1 (centres undefined)	-3	-2	-23	46*	2
Cc1cc(C)cc(Nc2nc3c(S(=O)(=O)c4cccc(Cl)c4)nnn3c3ccsc23)c1	-6	0	4	1	7
O=S(=O)(c1ccc(Br)cc1)c1nc(-c2ccco2)oc1SCc1ccccc1F	1	2	12	8	-11
SMILES	D1 potentiator	TRHR agonist	D1 antagonist	D1 ag	TRHR PAM
Cc1ccc(NC(=O)CSc2ccc(-c3ccc4c(c3)OCO4)nn2)cc1F	-4	1	-2	-1	0
CCOC(=O)N1CCN(C(=O)CSCc2nc(-c3ccccc3F)oc2C)CC1	5	0	-44*	7	3
COC(=O)c1[nH]c2cccc(OC)c2c1NC(=O)CCN1CCC(C(N)=O)CC1	-2	0	-14	-1	1
O=C(NCc1ccccc1)c1ccc2c(c1)CCN2S(=O)(=O)c1ccc(Cl)cc1	-1	3	-13	6	10
CCCCc1cc(=O)oc2cc(OCC(=O)N(CC)CC)ccc12	0	-2	13	2	0
CC(C)c1cc(N2CCN(C(=O)c3ccco3)CC2)n2c(nc3ccccc32)c1C#N	-3	0	-33*	0	-3
COc1ccc(OC)c(NC(=O)C(C)n2c(=O)c(-c3ccccc3NC(C)=O)nc3ccccc32)c1 (centres undefined)	3	0	3	-2	15
CCCCCC(C(=O)O)C(C)CC(=O)NC1CCCCC1 (centres undefined)	0	0	-4	2	38*
Cc1cccc(N2CCN(C(=O)c3cc4ccccc4oc3=O)CC2)c1C	-10	0	-76*	4	-1
COc1ccc(C2(c3ccc(OC)cc3)NC(=O)N(CC(=O)Nc3ccccc3C)C2=O)cc1	-5	-1	17	0	36*
CCOC(=O)Cc1ccc(NC(=O)N2CCC(CN3CCCCCC3)CC2)cc1	6	1	1	-1	7
Cc1ccc(Cl)cc1NC(=O)N1CCC(CN2CCCCCC2)CC1	0	0	3	1	7
O=c1c2ccccc2[nH]c(=S)n1CCN1CCCCC1	-13	0	9	0	-3
O=C(CCN1C(=O)C2C3CCC(C3)C2C1=O)OCC(=O)c1cccc([N+](=O)[O-])c1 (centres undefined)	5	0	-6	3	2
COc1ccccc1CNC(=O)CCc1c(C)nn(-c2ccc(N3CCCCC3)nn2)c1C	-6	0	-2	0	11
Cc1cc(OCC(=O)NNC(=O)c2ccncc2)cc(C)c1Cl	-6	0	12	7	-1
Cc1ccc(NS(=O)(=O)c2ccc(C(=O)NCc3ccccn3)cc2)cc1	-8	6	-30	40*	-1
COc1ccc(NC(=O)CSc2nnnn2-c2ccc(F)cc2)cc1	0	0	0	1	0
O=S(=O)(NCc1ccccc1Cl)c1ccc(-n2cccn2)cc1	-3	-1	-31*	9	-5
Clc1ccc2c(N/N=C/c3ccc(Br)cc3)ccnc2c1	-7	-1	-43*	8	13
CCc1nnc(SCc2nc(-c3ccccc3Cl)oc2C)c2cc3sc(C)cc3n12	-1	0	-8	0	6
Cc1cc(C)c(NC(=O)Cn2c(=O)n(Cc3ccco3)c(=O)c3ccc(C(=O)NC4CCCC4)cc32)c(C)c1	-2	-1	0	1	55*
COc1ccc2c(CNCc3cccs3)c(C(=O)O)n(Cc3cccc(F)c3)c2c1	1	0	10	-1	0
CC(=O)c1cccc(NC(=O)COC(=O)[C@@H](NC(=O)OCc2ccccc2)C(C)C)c1	-9	0	-95*	2	2
C/C(=N/n1cnnc1)c1cccnc1	-1	0	-5	2	2
CCOC(=O)c1ccc(N2C(=O)c3n[nH]c(-c4ccco4)c3C2c2ccc(OCC)cc2)cc1 (centres undefined)	10	4	37	4	14

Assay outcomes: PubChem BioAssay, National Center for Advancing Translational Sciences (NCATS)
